# Data published in the supplement of paper PMC10849652.
# The full data set covers some 7,900 targets. This sample favours those with a hit. About 0.6% of all pairs of compound and target were hits.
# Compound: c1cn2cc(-c3ccc4cn[nH]c4c3)nc(Nc3ccc(N4CCOCC4)cc3)c2n1 [entospletinib]
# Test: log2 fold change, soluble protein after heating vs DMSO (PISA); higher = thermal stabilisation; K562 cells, 10 uM, 30 min; active = over 0.2 and 3.5 SD of the protein, either way, in both replicates (recomputed)
# Outline: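 Quantification of soluble protein used TMTpro 16plex LC-MS/MS, with channel sums equalised. Samples were the supernatant after 21,000xg for 90 min of pooled aliquots from K562 cells (2×10^6 cells/mL) treated with 10 μM compound for 30 min, heated for 3 min over 48°C-58°C, and extracted in PBS with 0.5% NP-40 at 4°C. Values, from duplicates, describe thermal stability against control samples on a log2 fold-change scale.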
# UniProt Q9P2R7, sequence (Q9P2R7 whole entry, looked up): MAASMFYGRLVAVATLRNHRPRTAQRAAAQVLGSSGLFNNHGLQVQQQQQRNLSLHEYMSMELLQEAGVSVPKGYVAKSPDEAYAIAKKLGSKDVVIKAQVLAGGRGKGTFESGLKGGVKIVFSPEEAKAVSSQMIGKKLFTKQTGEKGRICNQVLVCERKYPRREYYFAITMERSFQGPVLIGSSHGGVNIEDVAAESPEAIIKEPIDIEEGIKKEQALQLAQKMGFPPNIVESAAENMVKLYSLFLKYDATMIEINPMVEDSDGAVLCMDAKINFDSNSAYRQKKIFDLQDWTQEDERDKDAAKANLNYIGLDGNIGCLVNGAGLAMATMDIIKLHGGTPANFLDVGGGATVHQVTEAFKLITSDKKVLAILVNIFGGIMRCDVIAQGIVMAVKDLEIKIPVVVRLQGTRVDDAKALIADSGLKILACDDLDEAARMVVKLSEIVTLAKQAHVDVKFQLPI
# UniProt Q96NT5, sequence (Q96NT5 whole entry, looked up): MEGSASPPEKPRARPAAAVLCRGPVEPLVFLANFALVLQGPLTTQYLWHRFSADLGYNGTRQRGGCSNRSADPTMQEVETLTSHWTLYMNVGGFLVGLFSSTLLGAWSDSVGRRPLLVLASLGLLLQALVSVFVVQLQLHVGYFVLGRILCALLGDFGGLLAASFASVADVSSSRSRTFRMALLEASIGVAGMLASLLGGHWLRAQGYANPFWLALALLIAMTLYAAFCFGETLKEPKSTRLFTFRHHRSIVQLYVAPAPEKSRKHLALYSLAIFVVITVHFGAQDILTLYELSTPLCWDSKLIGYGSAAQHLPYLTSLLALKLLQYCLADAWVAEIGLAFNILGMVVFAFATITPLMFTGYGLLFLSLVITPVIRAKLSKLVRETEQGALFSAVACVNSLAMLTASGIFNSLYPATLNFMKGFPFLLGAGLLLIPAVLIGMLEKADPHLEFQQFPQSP
# UniProt Q01082, sequence (Q01082 whole entry, looked up): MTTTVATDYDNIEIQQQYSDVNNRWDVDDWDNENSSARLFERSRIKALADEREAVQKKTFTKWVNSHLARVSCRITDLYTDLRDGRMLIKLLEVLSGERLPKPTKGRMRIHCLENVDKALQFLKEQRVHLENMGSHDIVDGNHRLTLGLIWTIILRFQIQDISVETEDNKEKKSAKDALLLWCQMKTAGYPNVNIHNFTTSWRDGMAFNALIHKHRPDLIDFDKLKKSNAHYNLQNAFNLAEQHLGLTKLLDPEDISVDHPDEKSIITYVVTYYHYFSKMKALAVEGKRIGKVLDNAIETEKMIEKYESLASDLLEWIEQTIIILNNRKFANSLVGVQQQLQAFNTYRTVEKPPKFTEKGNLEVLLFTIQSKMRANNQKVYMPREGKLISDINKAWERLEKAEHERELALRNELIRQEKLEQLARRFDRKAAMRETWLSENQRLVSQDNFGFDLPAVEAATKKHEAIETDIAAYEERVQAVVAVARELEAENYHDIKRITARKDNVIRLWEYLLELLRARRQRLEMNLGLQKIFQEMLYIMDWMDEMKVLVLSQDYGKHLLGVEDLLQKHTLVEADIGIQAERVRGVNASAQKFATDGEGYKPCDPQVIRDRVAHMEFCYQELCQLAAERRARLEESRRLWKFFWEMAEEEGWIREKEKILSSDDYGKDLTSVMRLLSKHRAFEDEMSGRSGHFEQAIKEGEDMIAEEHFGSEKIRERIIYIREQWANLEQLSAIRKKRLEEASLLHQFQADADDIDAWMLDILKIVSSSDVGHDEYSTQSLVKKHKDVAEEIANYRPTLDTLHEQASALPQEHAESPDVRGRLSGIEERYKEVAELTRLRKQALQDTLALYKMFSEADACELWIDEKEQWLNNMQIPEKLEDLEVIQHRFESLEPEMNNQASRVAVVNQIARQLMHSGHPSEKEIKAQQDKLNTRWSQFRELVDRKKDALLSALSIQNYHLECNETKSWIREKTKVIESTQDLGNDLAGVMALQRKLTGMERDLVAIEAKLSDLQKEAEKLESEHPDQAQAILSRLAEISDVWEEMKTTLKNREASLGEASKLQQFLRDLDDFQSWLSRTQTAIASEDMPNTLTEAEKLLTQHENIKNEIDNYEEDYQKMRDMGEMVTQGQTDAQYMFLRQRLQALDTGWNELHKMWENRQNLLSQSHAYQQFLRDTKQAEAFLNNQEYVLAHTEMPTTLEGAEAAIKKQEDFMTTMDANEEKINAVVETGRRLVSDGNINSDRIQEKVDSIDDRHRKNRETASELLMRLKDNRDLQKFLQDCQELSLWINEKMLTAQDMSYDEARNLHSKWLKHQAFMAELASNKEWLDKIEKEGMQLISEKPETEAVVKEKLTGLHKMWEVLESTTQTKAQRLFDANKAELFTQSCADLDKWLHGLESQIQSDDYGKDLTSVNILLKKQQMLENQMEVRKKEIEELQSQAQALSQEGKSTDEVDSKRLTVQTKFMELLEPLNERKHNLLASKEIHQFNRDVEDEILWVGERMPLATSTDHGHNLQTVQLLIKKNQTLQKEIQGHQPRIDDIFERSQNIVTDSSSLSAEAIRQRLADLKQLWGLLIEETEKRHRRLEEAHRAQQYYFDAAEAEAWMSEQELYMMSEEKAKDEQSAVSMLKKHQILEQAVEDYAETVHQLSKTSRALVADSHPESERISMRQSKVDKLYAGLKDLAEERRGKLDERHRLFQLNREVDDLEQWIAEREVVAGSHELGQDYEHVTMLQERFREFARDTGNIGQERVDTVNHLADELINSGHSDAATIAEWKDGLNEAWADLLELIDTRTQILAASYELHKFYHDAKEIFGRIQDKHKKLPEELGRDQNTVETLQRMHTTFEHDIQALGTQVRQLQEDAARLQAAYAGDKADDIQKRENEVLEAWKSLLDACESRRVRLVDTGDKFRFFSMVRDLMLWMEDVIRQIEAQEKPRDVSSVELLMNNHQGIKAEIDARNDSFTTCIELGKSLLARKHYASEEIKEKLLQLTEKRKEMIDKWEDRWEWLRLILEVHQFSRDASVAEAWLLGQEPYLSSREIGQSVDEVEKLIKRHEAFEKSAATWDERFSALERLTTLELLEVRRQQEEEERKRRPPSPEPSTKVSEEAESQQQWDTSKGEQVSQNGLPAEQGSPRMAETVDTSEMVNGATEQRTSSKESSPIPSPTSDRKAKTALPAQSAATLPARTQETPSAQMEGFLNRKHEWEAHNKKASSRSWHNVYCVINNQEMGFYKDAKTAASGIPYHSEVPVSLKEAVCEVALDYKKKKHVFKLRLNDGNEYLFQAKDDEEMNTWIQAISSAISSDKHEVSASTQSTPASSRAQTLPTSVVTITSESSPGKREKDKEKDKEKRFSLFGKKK
# UniProt Q16385, sequence (Q16385 whole entry, looked up): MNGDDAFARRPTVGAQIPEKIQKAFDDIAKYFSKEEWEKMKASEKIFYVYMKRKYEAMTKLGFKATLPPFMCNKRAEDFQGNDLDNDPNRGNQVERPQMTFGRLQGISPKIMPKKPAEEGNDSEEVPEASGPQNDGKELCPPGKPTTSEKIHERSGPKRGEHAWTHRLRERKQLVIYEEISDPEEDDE
# UniProt Q13247, sequence (Q13247 whole entry, looked up): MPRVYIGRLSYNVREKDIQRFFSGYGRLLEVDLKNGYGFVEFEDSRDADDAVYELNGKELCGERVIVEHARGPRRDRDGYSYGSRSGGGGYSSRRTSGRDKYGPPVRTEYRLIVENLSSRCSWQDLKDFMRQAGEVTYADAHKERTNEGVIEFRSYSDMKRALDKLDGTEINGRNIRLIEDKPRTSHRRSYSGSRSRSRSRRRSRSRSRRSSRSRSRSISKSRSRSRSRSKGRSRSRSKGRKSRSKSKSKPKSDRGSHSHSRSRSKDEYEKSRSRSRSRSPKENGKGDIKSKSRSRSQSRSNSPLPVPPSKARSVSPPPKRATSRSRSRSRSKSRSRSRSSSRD
# UniProt Q8WXA9, sequence (Q8WXA9 whole entry, looked up): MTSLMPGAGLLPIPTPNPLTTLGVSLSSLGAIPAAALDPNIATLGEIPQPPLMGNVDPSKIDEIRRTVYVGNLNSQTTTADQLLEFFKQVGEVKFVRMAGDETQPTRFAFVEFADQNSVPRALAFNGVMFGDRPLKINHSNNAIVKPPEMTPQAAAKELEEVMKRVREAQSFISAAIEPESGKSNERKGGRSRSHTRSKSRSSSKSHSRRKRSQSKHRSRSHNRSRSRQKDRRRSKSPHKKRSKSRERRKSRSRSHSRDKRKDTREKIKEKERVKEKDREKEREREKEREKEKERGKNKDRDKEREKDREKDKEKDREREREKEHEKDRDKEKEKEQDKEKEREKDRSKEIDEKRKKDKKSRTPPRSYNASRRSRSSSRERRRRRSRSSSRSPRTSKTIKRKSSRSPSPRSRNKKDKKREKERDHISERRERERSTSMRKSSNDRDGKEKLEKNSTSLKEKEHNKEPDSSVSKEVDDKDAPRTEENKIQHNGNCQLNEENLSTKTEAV
# UniProt Q96CQ1, sequence (Q96CQ1 whole entry, looked up): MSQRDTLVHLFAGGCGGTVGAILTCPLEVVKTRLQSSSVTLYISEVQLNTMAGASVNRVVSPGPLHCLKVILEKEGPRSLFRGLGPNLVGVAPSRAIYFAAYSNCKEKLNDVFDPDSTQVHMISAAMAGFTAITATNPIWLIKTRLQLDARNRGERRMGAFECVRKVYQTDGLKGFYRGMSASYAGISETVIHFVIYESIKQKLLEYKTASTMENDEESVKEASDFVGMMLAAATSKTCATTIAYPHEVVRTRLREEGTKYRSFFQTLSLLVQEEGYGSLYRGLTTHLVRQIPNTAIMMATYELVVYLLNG
# UniProt O75663, sequence (O75663 whole entry, looked up): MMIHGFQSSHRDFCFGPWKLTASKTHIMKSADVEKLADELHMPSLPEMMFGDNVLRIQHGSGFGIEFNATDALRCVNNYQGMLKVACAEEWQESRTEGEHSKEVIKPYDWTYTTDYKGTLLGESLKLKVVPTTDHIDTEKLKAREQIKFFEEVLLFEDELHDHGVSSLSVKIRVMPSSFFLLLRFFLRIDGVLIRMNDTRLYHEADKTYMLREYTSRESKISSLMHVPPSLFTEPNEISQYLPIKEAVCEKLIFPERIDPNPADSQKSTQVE
row,Target,log2 fold change
1,SNX2 (UniProt O60749),-0.015 (inactive)
2,TIPRL (UniProt O75663),0.018 (inactive)
3,SSR4 (UniProt P51571),-0.021 (inactive)
4,SMARCB1 (UniProt Q12824),0.887 (active)
5,SRSF6 (UniProt Q13247),0.29 (inactive)
6,SNX1 (UniProt Q13596),-0.002 (inactive)
7,SUCLA2 (UniProt Q9P2R7),-0.048 (inactive)
8,TCOF1 isoform 6 (UniProt Q13428),-0.006 (inactive)
9,SREBF1 isoform 4 (UniProt P36956),0.015 (inactive)
10,SPTBN1 (UniProt Q01082),0.024 (inactive)
11,SMAP2 (UniProt Q8WU79),0.019 (inactive)
12,TBP (UniProt P20226),0.012 (inactive)
13,SSX2 (UniProt Q16385),0.041 (inactive)
14,SNX11 (UniProt Q9Y5W9),0.135 (inactive)
15,SMARCA5 (UniProt O60264),0.099 (inactive)
16,SUOX (UniProt P51687),0.03 (inactive)
17,SYMPK (UniProt Q92797),-0.015 (inactive)
18,SLC38A2 (UniProt Q96QD8),-0.02 (inactive)

row,Target,log2 fold change
1,STRN (UniProt O43815),0.03 (inactive)
2,SYNE2 isoform 2 (UniProt Q8WXH0),-0.069 (inactive)
3,SPIRE1 (UniProt Q08AE8),-0.085 (inactive)
4,STAT5A (UniProt P42229),-0.087 (inactive)
5,SLC25A36 (UniProt Q96CQ1),0.022 (inactive)
6,TBC1D23 (UniProt Q9NUY8),-0.045 (inactive)
7,SYNE1 (UniProt Q8NF91),-0.141 (inactive)
8,SREK1 isoform 2 (UniProt Q8WXA9),-0.026 (inactive)
9,SP3 (UniProt Q02447),-0.071 (inactive)
10,SLC46A1 (UniProt Q96NT5),0.078 (inactive)
11,SRXN1 (UniProt Q9BYN0),-0.079 (inactive)
12,STAT3 (UniProt P40763),0.026 (inactive)
13,SMG1 (UniProt Q96Q15),-0.004 (inactive)
14,TFR2 (UniProt Q9UP52),0.052 (inactive)
15,SRP68 (UniProt Q9UHB9),0.091 (inactive)
16,SUGP1 (UniProt Q8IWZ8),-0.04 (inactive)
17,SRSF4 (UniProt Q08170),0.134 (inactive)
